Here are results for 23 compounds from PubChem BioAssay.

The nature of the assay: binders of probe aFSTL3 on microarray, primary screen, stem cell growth factor project, biochemical, small-molecule microarray, fluorescence 635/667 (AID 1064).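 Also: measures binding of the biotinylated anti-FSTL3 antibody to printed compounds.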 To be noted: higher = more signal.
`O=C1O[C@H](c2ccccc2)[C@H](c2ccccc2)N2[C@H]1[C@@H](C(=O)O)[C@]1(C(=O)Nc3ccc(C#CCCO)cc31)[C@H]2c1ccccc1OCCO`: the composite z-score was -0.324.
Under `COC(=O)[C@@]1(Cc2ccc(F)cc2)[C@H]2c3cc(C(=O)N4CCCC4)n(CCc4c[nH]c5ccccc45)c3C[C@H]2CN1C(=O)c1ccccc1` stands 0.484; under `[N-]=[N+]=Nc1ccccc1C[C@]1(C(=O)N2CCOCC2)COC(c2ccc(OCCCO)cc2)=N1`, -0.0495.
Under `C=CCN1C(=O)[C@]2(CCC(=O)OC(C)(C)C)N=C(c3ccc(OCCCO)cc3)O[C@@H]2c2ccccc21` stands 0.369; under `O=C1OCCC=C[C@H]2OC34C=CCN(Cn5nnc6ccccc65)C(=O)[C@H]3N(CCCO)C(=O)[C@@H]4C12` (stereo partly drawn), 0.32.
With `COCCOC(=O)N1C(=O)[C@@]2(c3ccccc31)[C@H](c1ccc(O)cc1)N1[C@H](c3ccccc3)[C@H](c3ccccc3)OC(=O)[C@H]1[C@@H]2C(=O)N1CCN(c2ncccn2)CC1`, the composite z-score is -0.224.
The figure for `Cc1ccc(S[C@]2(C(=O)NCC(F)(F)F)CC(=O)N(Cc3cc(C(F)(F)F)cc(C(F)(F)F)c3)[C@@H]2c2ccc(CO)cc2I)cc1` is 0.225.
The figure for `C#CCN([C@@H](Cc1ccccc1)C(=O)OC)[C@@H](/C=C/C1CC1)[C@H](O)Cc1ccccc1` is 1.2; for `CC(C)C(CO)N1C(=O)[C@@H]2[C@H]3C(=O)OCC=C[C@H]3OC23C=CCN(c2ccc(Cl)cc2)C(=O)[C@@H]13` (stereo partly drawn) it is -0.0597.
In the case of `COC(=O)[C@@]1(Cc2ccc(F)cc2)[C@H]2c3cc(C(=O)N4CCCC4)n(Cc4ccc(C)c(F)c4F)c3C[C@H]2CN1C(=O)c1ccccc1`, the composite z-score is 0.573.
In the case of `COc1ccccc1CN1C(=O)c2ccccc2[C@](Cc2ccccc2I)(C(=O)O)[C@@H]1c1ccc(CO)cc1`, the composite z-score was -0.689.
Under `COc1ccc([C@H]2OC[C@@H]3C[C@H](Cc4ccccc4)C(=O)N32)cc1` stands -0.458; under `COCCOC(=O)N1C(=O)[C@@]2(c3cc(C#CC4(O)CCCCCC4)ccc31)[C@H](c1ccc(O)cc1)N1[C@H](c3ccccc3)[C@H](c3ccccc3)OC(=O)[C@H]1[C@@H]2C(=O)N1CCN(c2ncccn2)CC1`, -0.133.
On to `CCCC1(C(=O)OC)C=C2C(=C(C)C(=O)C2C)CN1` (stereo not drawn), for which the composite z-score is 0.948.
The compound `COc1cc(NN2C(C(O)c3ccco3)C=CC3C(=O)N(C)C(=O)C32)cc(OC)c1OC` (stereo not drawn) displayed a composite z-score of 0.256.
For the compound `CCCNC(=O)[C@@H]1c2ccccc2C(=O)N(Cc2ccc(OC(F)(F)F)cc2)[C@H]1c1ccc(CO)cc1`, the composite z-score worked out at 0.193.
Take `C=CC[C@@H](OC(=O)Nc1ccc(OC)cc1)c1ccc(O)c(F)c1`: the composite z-score was found to be 0.93.
Turning to `CCCC[C@@H](O)C1=C(COC)C[C@H]2C(=O)N(Cc3ccccc3)C(=O)[C@H]2[C@H]1CO`, the composite z-score was -1.06.
The figure for `CC(C)NC(=O)[C@@]1(c2ccc([N+](=O)[O-])cc2)CC(=O)N(C2CCCCC2)[C@@H]1c1ccc(CO)cc1` is -0.903.
Under `CC1CC/C=C\[C@H]2OC34C=CCN(c5ccc(Cl)cc5)C(=O)[C@H]3N(C(C)CO)C(=O)[C@]4(C)C2C(=O)O1` (stereo partly drawn) stands 0.0528.
Under `COc1cc2c(cc1O)C(C1CC1)N(Cc1cccc(OC(F)(F)F)c1)CC2` (stereo not drawn) stands -0.119; under `CC(c1ccccc1)C(O)C1C=CC2C(=O)N(C)C(=O)C2N1Nc1ccccc1` (stereo not drawn), 0.799; under `CCOC(=O)C1=CC[C@@H](c2ccccc2F)N(S(=O)(=O)c2ccc(C)cc2)[C@H]1c1ccccc1`, -0.419.
